What all share (assay): NCI-60 one-dose screen, 48 h (100 = growth as untreated, 0 = no growth, -100 = all killed)
One assay concerns HT29 colon. Particulars: 10 µM unless noted.
A further assay concerns SNB-75 CNS. Particulars: 10 µM unless noted.
The test system of another assay is SNB-19 CNS. Conditions: 10 µM unless noted.
The subject of another assay is U251 CNS. Particulars: 10 µM unless noted.
For the next assay, the system named is PC-3 prostate. Conditions: 10 µM unless noted.
The test system of the next assay is SK-MEL-5 melanoma. Conditions: 10 µM unless noted.
A further assay concerns UACC-62 melanoma. Particulars: 10 µM unless noted.
The test system of a further assay is LOX IMVI melanoma. Particulars: 10 µM unless noted.
The next assay concerns SK-MEL-28 melanoma. Particulars: 10 µM.
A further assay relates to SK-MEL-2 melanoma. Particulars: 10 µM unless noted.
The subject of the next assay is EKVX NSCLC. Particulars: 10 µM unless noted.
The test system of another assay is SN12C renal. Particulars: 10 µM unless noted.
In a further assay the test system is UO-31 renal. Conditions: 10 µM unless noted.
The next assay concerns ACHN renal. Particulars: 10 µM unless noted.
The next assay concerns CAKI-1 renal. Particulars: 10 µM unless noted.
A further assay has as its system CCRF-CEM leukemia. Conditions: 10 µM unless noted.
Another assay concerns MOLT-4 leukemia. Conditions: 10 µM unless noted.
The next assay has as its system SR leukemia. Particulars: 10 µM unless noted.
A further assay relates to TK-10 renal. Particulars: 10 µM unless noted.
For a further assay, the system named is A498 renal. Conditions: 10 µM unless noted.

About 83,000 compounds went through this panel and 20% of them were active in at least one assay; those are over-represented in the sample as a whole.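 Method: cells in 96-well plates; compound added at one concentration; 48 h incubation; percent growth measured; values under 10 scored active.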 A number with no mark means an inactive call. Active and inactive are the calls of the source.

With `O=C(Nc1ccc(N2CCNCC2)cc1)c1[nH]ncc1Nc1ncnc2sc3c(c12)CCC3`, the growth in the assay on HT29 colon was -67.3% (active); in the assay with SNB-75 CNS, -99.5% (active); in the assay on SNB-19 CNS, -99.5% (active); in the assay with U251 CNS it was -96.5% (active); in the assay on PC-3 prostate, -83.6% (active); with SK-MEL-5 melanoma, -97.4% (active). Further, the growth in the assay on UACC-62 melanoma was -85.1% (active); in the assay on LOX IMVI melanoma, -91.4% (active); with SK-MEL-28 melanoma it was -84.7% (active); in the assay with SK-MEL-2 melanoma, 4.15% (active); with EKVX NSCLC it was -86.8% (active); in the assay with SN12C renal, -75.1% (active). Also, the growth in the assay on UO-31 renal is -85.6% (active); in the assay with ACHN renal, -99.5% (active); with CAKI-1 renal, -93.1% (active); in the assay with CCRF-CEM leukemia, -32.1% (active); in the assay with MOLT-4 leukemia, -39.3% (active); in the assay with SR leukemia, -8.96% (active).

Turning to `CCCCN1CCN(c2ccc3nc(-c4ccc5nc(-c6ccc(C(F)(F)F)cc6)[nH]c5c4)[nH]c3c2)CC1`, the growth is -49.5% (active) with HT29 colon; -93.6% (active) with SNB-75 CNS; -91.4% (active) with SNB-19 CNS; -86.6% (active) in the assay on U251 CNS; -77% (active) in the assay on PC-3 prostate; 10.8% in the assay on SK-MEL-5 melanoma. Further, the growth in the assay with UACC-62 melanoma was -31.6% (active); with LOX IMVI melanoma, -89.5% (active); in the assay with SK-MEL-28 melanoma, -88.3% (active); with SK-MEL-2 melanoma, -47.5% (active); with EKVX NSCLC it was -72.4% (active); with SN12C renal, -80.9% (active). For the same compound, the growth was -82.8% (active) in the assay on UO-31 renal; -71.3% (active) in the assay on TK-10 renal; -99.5% (active) with ACHN renal; -77.1% (active) in the assay on CAKI-1 renal; -32.6% (active) in the assay on CCRF-CEM leukemia; -61% (active) in the assay on MOLT-4 leukemia. Besides, the growth with SR leukemia was -46.8% (active).

Turning to `COc1ccc(Nc2nc(N/N=C/c3ccc(O)cc3)nc(Nc3ccc([N+](=O)[O-])cc3)n2)cc1`, the growth with HT29 colon is 105%; in the assay on SNB-75 CNS, 104%; with SNB-19 CNS, 101%; with U251 CNS it was 104%; in the assay on PC-3 prostate it was 108%; with SK-MEL-5 melanoma, 104%. Besides, the growth in the assay with UACC-62 melanoma is 110%; in the assay with LOX IMVI melanoma, 107%; in the assay with SK-MEL-28 melanoma, 104%; in the assay with SK-MEL-2 melanoma, 103%; in the assay with SN12C renal, 103%; in the assay on UO-31 renal, 103%. Besides, the growth was 115% with TK-10 renal; 103% with ACHN renal; 123% with CAKI-1 renal; 105% in the assay with A498 renal; 99.9% with CCRF-CEM leukemia; 108% in the assay on MOLT-4 leukemia. In addition, the growth in the assay on SR leukemia is 105%.

In the case of `COc1cc(NC(=O)CCSc2nc3ccccc3c(=O)n2CCc2ccccn2)cc(OC)c1OC`, the growth in the assay with HT29 colon is 102%; in the assay with SNB-75 CNS, 8.5% (active); with SNB-19 CNS it was 98.6%; in the assay on U251 CNS, 85.1%; with PC-3 prostate, 81.6%; with SK-MEL-5 melanoma, 87.8%. For the same compound, the growth in the assay with UACC-62 melanoma was 84%; in the assay on LOX IMVI melanoma, 94.8%; with SK-MEL-28 melanoma, 83.3%; in the assay with SK-MEL-2 melanoma it was 92.4%; with SN12C renal, 92.8%; with UO-31 renal it was 85%. The growth with TK-10 renal was 111%; with ACHN renal it was 91%; in the assay on CAKI-1 renal it was 89%; in the assay with A498 renal it was 74.7%; in the assay with CCRF-CEM leukemia, 83.2%; in the assay on MOLT-4 leukemia it was 87.6%.

For `NCCOc1ncccc1/C=C1\c2ccccc2-c2ccc(F)cc21`, the growth with HT29 colon was 13%; in the assay with SNB-75 CNS it was 15.7%; in the assay with SNB-19 CNS, 16%; in the assay with U251 CNS, 8.04% (active); in the assay with PC-3 prostate it was 42.5%; in the assay with SK-MEL-5 melanoma, 25.1%. Moreover, the growth with UACC-62 melanoma was 34.8%; in the assay with LOX IMVI melanoma it was -11.5% (active); in the assay on SK-MEL-28 melanoma, 70.2%; in the assay with SK-MEL-2 melanoma, 112%; with EKVX NSCLC it was 51.9%; in the assay on SN12C renal, 2.42% (active). The growth with TK-10 renal was 22.4%; in the assay with ACHN renal, -20.8% (active); with CAKI-1 renal it was 12.8%; in the assay on A498 renal, 18.9%; in the assay on CCRF-CEM leukemia it was 6.8% (active); in the assay with MOLT-4 leukemia it was 2.25% (active). Also, the growth in the assay with SR leukemia is 9% (active).

With `O=C(COc1cc(O)c2c(=O)cc(-c3ccccc3)oc2c1)Nc1ccccc1`, the growth with HT29 colon is 106%; with SNB-75 CNS, 88%; with SNB-19 CNS it was 87.4%; in the assay with U251 CNS, 93.7%; with PC-3 prostate, 86.2%; in the assay with SK-MEL-5 melanoma, 99%. The growth in the assay with UACC-62 melanoma is 93.7%; in the assay with LOX IMVI melanoma, 89.6%; in the assay on SK-MEL-28 melanoma, 107%; in the assay with SK-MEL-2 melanoma, 96.6%; in the assay on SN12C renal, 89.9%; with UO-31 renal, 80.2%. Moreover, the growth was 103% in the assay with TK-10 renal; 57.9% with ACHN renal; 77.9% with CAKI-1 renal; 98.8% in the assay with A498 renal; 94.4% in the assay on CCRF-CEM leukemia; 91.1% in the assay on MOLT-4 leukemia.

Regarding `COc1ccccc1C(=O)O/N=C(\N)Cc1cccc2ccccc12`, the growth was 77.7% in the assay on HT29 colon; 67% in the assay on SNB-75 CNS; 87.7% in the assay on SNB-19 CNS; 90.9% with U251 CNS; 78.6% in the assay on PC-3 prostate; 70.4% in the assay with SK-MEL-5 melanoma. The growth is 83.3% in the assay on UACC-62 melanoma; 70.6% with LOX IMVI melanoma; 114% in the assay with SK-MEL-28 melanoma; 89.6% in the assay with SK-MEL-2 melanoma; 67.3% in the assay with SN12C renal; 70.8% in the assay on UO-31 renal. The growth in the assay with TK-10 renal was 120%; with ACHN renal, 86.5%; in the assay with CAKI-1 renal, 77%; with A498 renal it was 95.1%; with CCRF-CEM leukemia, 80.1%; in the assay on MOLT-4 leukemia, 79%.

Regarding `NCCNc1nc2ccccc2c2c(=O)c3cc(F)cc(Cl)c3sc12`, the growth with HT29 colon is -64.3% (active); in the assay on SNB-75 CNS it was 44.6%; in the assay with SNB-19 CNS, 81.4%; in the assay with U251 CNS, -84.3% (active); in the assay with PC-3 prostate, -70.4% (active); in the assay with SK-MEL-5 melanoma, 85.5%. The growth with UACC-62 melanoma is 44.8%; with LOX IMVI melanoma, -92.1% (active); in the assay on SK-MEL-28 melanoma, -89.8% (active); with SK-MEL-2 melanoma, 99.1%; in the assay with SN12C renal, -83.7% (active); in the assay on UO-31 renal it was -93.7% (active). Also, the growth in the assay with TK-10 renal was -30.6% (active); in the assay on ACHN renal, -94.7% (active); in the assay on CAKI-1 renal, -96.3% (active); with A498 renal, 46.9%; in the assay on CCRF-CEM leukemia, -28.1% (active); in the assay with MOLT-4 leukemia it was 29.1%. For the same compound, in the assay with SR leukemia, the growth was -27.7% (active).
